F508del corr: CFTR F508del correction in bronchial cells | AID 720511 | CFBE cells, YFP halide quenching; stimulated with forskolin plus potentiator P3; % fluorescence drop versus neutral controls | activity (quench increase), % at 7.58 µM | 0.36% of 350,000 active;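 active = mean added fluorescence quench of at least 8% versus neutral control, with both replicates also reaching 8%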;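 also: cells transiently co-express mutant CFTR-F508del with the halide-sensitive YFP; corrector assay measuring rescue of mutant channel to the surface after 24 h compound exposure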
PAX8 inh HTS: inhibitors of PAX8 transcriptional activity in RMG-I cells; RMG-I TPO-luciferase reporter, SteadyGlo, 24 h; inhibition, % at 12.6 µM; 1.2% of 360,000 active;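 active = mean replicate inhibition at least 60% with every replicate also reaching 60%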;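 also: luciferase light reporting Pax8 driven TPO promoter activity; plate controls were median of neutral control wells for no effect and mitoxantrone controls for full effect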
EWS-Fli block: inhibitors of EWS/Fli oncoprotein transcriptional activity; inhibition, % at 12.6 µM; AID 651661; 0.67% of 350,000 active; A673 NR0B1-luciferase reporter, viability-normalised;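 active = mean inhibition of at least 50% after viability correction, with every replicate also passing that limit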;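 also: firefly luciferase signal divided by Alamar Blue viability fluorescence both relative to DMSO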
HIV Env fusion: inhibitors of HIV Env-mediated cell fusion. inhibition, % at 12.3 µM. AID 651610. HeLa-JRFL Env/CEM21 cell fusion, luciferase. 1.1% of 360,000 active;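 active = mean replicate inhibition score of at least 50 and every replicate individually at or above 50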;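 also: 0% = plate neutral controls and 100% = maraviroc near 300 nM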
GSIS activator: GLuc luminescence reporter in INS-1E cells, primary screen for activators of glucose-dependent secretion of insulin; INS-1E GLuc reporter insulin secretion, 2-3 h; 0.61% of 370,000 active; activation, % at 16.6 µM;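 active = lowest replicate activation of at least 40%, so every replicate reaches that level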;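 also: 0% = median of neutral control wells and 100% = median of IBMX positive control wells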
PGC1a acetyl inh: lowers PGC1a acetylation signal in U2OS cells; AlphaScreen anti-acetyl-lysine; with virally co-expressed GCN5 acetyltransferase; AID 651687; inhibition, % at 15.6 µM; 0.17% of 350,000 active;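 active = every replicate shows inhibition of at least 40%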;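 also: 0% = neutral control wells and 100% = positive control wells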
The depositor's hits bear a star; u = inconclusive; x = no result given; ! = not confirmed by another sample; [ ] = another dose, or the depositor's remark. This is a sample that favours compounds with a hit; in the whole collection about 2.7% have one here.

SMILES | F508del corr | PAX8 inh HTS | EWS-Fli block | HIV Env fusion | GSIS activator | PGC1a acetyl inh
C[C@H](CO)N1C[C@H](C)[C@H](CN(C)Cc2ccccc2F)Oc2ncc(C#CCN(C)C)cc2C1=O | x | 3 | 9 | -2[16.7 µM] | 12 | -2
CCN(CC)C(=O)CN1C(=O)c2cccc3cccc1c23 | 0 | -3 | 4 | 11 | 4 | -14
C[C@H](CO)N1C[C@H](C)[C@H](CN(C)Cc2ccc3c(c2)OCO3)Oc2ccc(NC(=O)CCN3CCOCC3)cc2C1=O | -1 | 3 | -5 | 23[16.7 µM] | 26 | 1
Cc1ccc(NS(=O)(=O)c2cc(C(=O)NCCSC3CCCCC3)ccc2C)cc1 | x | x | x | 55* | -28 | -3
O=C(CSc1ccc(-c2ccco2)nn1)NC1CCCC1 | -1 | 3 | -14 | -8 | 40* | -8
C[C@@H]1CN([C@@H](C)CO)C(=O)c2cc(NC(=O)Nc3ccccc3)ccc2O[C@@H](C)CCCCO[C@H]1CN(C)C(=O)c1ccccc1 | 0 | 4 | 21 | 30[16.7 µM] | -3 | 3
CCOc1ccc(C(=O)NC(=S)Nc2ccc(NC(=O)c3ccco3)cc2)cc1[N+](=O)[O-] | x | 14 | x | -6 | 43* | x
CC=Cc1ccc2n(c1=O)C[C@@H]1[C@@H](CO)[C@H](C(=O)N3CCOCC3)N(Cc3ccccc3)[C@H]21 (mixture of isomers) | 3 | x | -3 | x | 6 | x
C[C@H](CO)N1C[C@H](C)[C@H](CN(C)S(=O)(=O)c2cccs2)Oc2ccc(NC(=O)NC3CCCCC3)cc2CC1=O | 0 | -12 | 4 | 84*[16.7 µM] | -46 | -5
Cc1sc2ncnc(N/N=C/c3cccc(O)c3)c2c1C | x | 14 | x | 18 | -9 | x
COc1cccc(N2CCN(C(=O)c3ccc(CS(=O)Cc4ccc(C)cc4)o3)CC2)c1 (stereo unspecified) | 2 | 29 | -7 | 1 | -11 | 5
C=CCC[C@@H](Cc1ccc(F)cc1)C(=O)OC[C@H](Cc1c[nH]c2ccccc12)NC(=O)[C@@H](CC=C)CC(=O)N[C@@H](CO)Cc1ccccc1 | -1 | 56 | 4 | 31 | -8 | x
Cc1ccc2nc(-c3ccc(NC(=O)COC(=O)c4ccc([N+](=O)[O-])o4)cc3)sc2c1 | -1 | 34 | 55* | x | -8 | x
CNC(=O)C[C@@H]1CC[C@H]2[C@@H](COc3ccc(NC(=O)c4ccc(F)c(F)c4)cc3C(=O)N2C)O1 | -2 | -5 | 6 | -3[16.7 µM] | 6 | -3
COc1ccc(OCC(=O)Nc2ccc3oc(-c4ccncc4)nc3c2)cc1 | -5 | -2 | 2 | 13 | -5 | 4
CC1(C(=O)NS(=O)(=O)c2cccs2)CCN1C(=O)C1(c2ccccc2)CCCC1 (stereo unspecified) | 1 | -25 | 0 | -10 | -4 | x
O=C(CSc1c(Cl)cccc1Cl)NC1CCCc2ccccc21 (stereo unspecified) | -2 | 9 | 2 | -3 | 41* | u
O=C(/C=C/c1ccccc1)CC(O)(c1ccccc1)C(F)(F)C(F)F (stereo unspecified) | 3 | x | 66* | x | 7 | u
Cc1ccc(N(C(=O)Cc2cccs2)C(C(=O)NC2CCCCC2)c2ccccn2)cc1C (stereo unspecified) | x | 13 | x | 82* | -19 | x
C[C@@H]1CN([C@H](C)CO)C(=O)c2cccc(NC(=O)Nc3ccc(F)cc3)c2O[C@H]1CN(C)S(=O)(=O)c1ccc(Cl)cc1 | 2 | -7 | 2 | x | -2 | 5
Cc1cccc(COC[C@H](Cc2ccccc2)N2CCN(C(=O)c3cccc(Cl)c3)CCC2=O)c1 | 0 | 8 | 18 | 75* | 3 | x
CN(C)CCCNC(=S)NCC(c1ccc(Cl)cc1Cl)c1c[nH]c2ccccc12 (stereo unspecified) | 0 | 29 | 62* | -1 | -11 | x
Cc1ccc(CSC(Nc2ccc(F)cc2)=C(C#N)C#N)cc1 | x | u | 8 | 68* | x | x
CCCOc1ccc(C2C(=O)N(C3CCCCCC3)CC(=O)N2Cc2ccco2)cc1OC (stereo unspecified) | x | x | x | 58* | x | -20
O=C(C[C@H]1CC[C@@H]2[C@H](COC[C@@H](O)CN2Cc2ccncc2)O1)NCC1CC1 | 3 | 5 | 6 | x | -5 | 5
SMILES | F508del corr | PAX8 inh HTS | EWS-Fli block | HIV Env fusion | GSIS activator | PGC1a acetyl inh
COC(=O)Cc1c(O)ccn(Cc2ccc(Cl)c(Cl)c2)c1=O | 14* | 7 | -12 | 12 | 4 | 4
CCC(=O)N1C[C@@H](C)[C@H](OC)CN(C)C(=O)c2cc(NC(=O)NC(C)C)ccc2OC[C@H]1C | -3 | x | -1 | x | 7 | 0
CCOc1ccc(CCNC(=O)Cn2ccc3ccccc3c2=O)cc1OCC | 0 | 12 | -5 | 0 | 50* | 5
COc1cc(NC(=O)N2CCNC2=O)cc(C(=O)Nc2cccc(C(F)(F)F)c2)c1 | 8.0* | 63* | 59* | -282 | -22 | x
C[C@@H]1CCCCO[C@@H](CN(C)C(=O)Cc2ccccc2)[C@H](C)CN([C@@H](C)CO)C(=O)c2cc(NS(=O)(=O)c3ccccc3)ccc2O1 | 1 | -7 | -8 | -20[16.7 µM] | -12 | 16
C[C@H](CO)N1C[C@H](C)[C@H](CN(C)Cc2ccc(Oc3ccccc3)cc2)Oc2ccc(NC(=O)CCC(F)(F)F)cc2CC1=O | 3 | 7 | 8 | -75[16.7 µM] | -26 | -2
CCCC#Cc1ccc([C@@H]2[C@@H](CO)N(C(=O)C3CCCCC3)[C@H]2C#N)cc1 | 0 | 23 | 8 | 9[16.7 µM] | -8 | -4
C[C@@H]1CCCCO[C@@H](CN(C)CC2CCCCC2)[C@H](C)CN([C@@H](C)CO)C(=O)c2cc(NC(=O)c3ccccc3)ccc2O1 | 1 | 1 | -1 | u | -4 | -14
CC(C)NC(=O)N(C)C[C@H]1Oc2c(NC(=O)C3CC3)cccc2C(=O)N([C@H](C)CO)C[C@H]1C | -2 | -16 | -9 | 1[16.7 µM] | 6 | 3
N#C/C(C(=O)N1CCCC1)=C1/N=C(N)c2ccccc21 | x | 108* | 1 | 15 | -6 | x
N#Cc1c(N2CCCC(O)C2)nc(N)c2c(N)nc3c(c12)CC(=O)N3C12CC3CC(CC(C3)C1)C2 (stereo unspecified) | x | 32 | x | -27 | -6 | -16
CC[n+]1ccc(/C=C/c2c[nH]c3ccccc23)cc1 | 3 | 75* | 22 | u | -50 | x
Cc1cc(C(=O)N2CCCC(C(=O)c3ccc(Cl)cc3C)C2)no1 (stereo unspecified) | -1 | 22 | x | 61* | -36 | -7

Compound activity as filed in PubChem BioAssay.
